{"source": "ChEMBL document CHEMBL3988442", "about": "“University of Dundee, Small-Polar-MMV Screening Library” (2021)", "note": "Screen size: about 48,000 compounds; about 13,000 (27%) showed an effect of 50% or more. Some of the results follow."}
{"system": "Wolbachia pipientis", "experiment": "Anti-Wolbachia Cell-Based Screen", "format": "functional", "parameters": "scale not given: in the data most compounds retested in dose-response had high values", "conditions": "5 µM", "units": {"Percent Effect": "%"}}
{"smiles": "O[C@@H]1Cc2ccccc2[C@@H]1Nc1ncccc1F", "Percent Effect": -3.78}
{"smiles": "O=C(NC1CCc2nccn2C1)c1ccc(OCC2CC2)nc1", "note": "(centres undefined)", "Percent Effect": -10.39}
{"smiles": "O=C(c1cccnc1)N1CCOC(c2ccc(-c3cncnc3)cn2)C1", "note": "(centres undefined)", "Percent Effect": 91.28}
{"smiles": "COc1ccc(F)cc1C(=O)N1CCC2(CCC(=O)N(C(C)C)C2)CC1", "Percent Effect": -13.7}
{"smiles": "COc1ccc(Br)cc1Cn1nc(C(N)=O)ccc1=O", "Percent Effect": 5.156}
{"smiles": "CNC(=O)CCc1cc(C)nc(C2CCCN2)c1", "note": "(centres undefined)", "Percent Effect": -6.068}
{"smiles": "Cc1cc(C[C@@H]2CCC[C@H]2NCc2ccccc2F)on1.O=C(O)CC(O)(CC(=O)O)C(=O)O", "Percent Effect": 109.7}
{"smiles": "CCOc1ccccc1C(CC(=O)Nc1ccccc1)NC(C)=O", "note": "(centres undefined)", "Percent Effect": -7}
{"smiles": "CCOCC1CN(S(=O)(=O)C2CC2)Cc2nn(C)cc21", "note": "(centres undefined)", "Percent Effect": -10.65}
{"smiles": "CCc1n[nH]c(C2CN(Cc3ncc(CC)o3)CCO2)n1", "note": "(centres undefined)", "Percent Effect": -12.36}
{"smiles": "NC(=O)c1c(NC(=O)CCC(=O)O)sc2c1CCc1ccccc1-2", "Percent Effect": 188.5}
{"smiles": "CC(C)(C)N1CCN(C(=O)c2cccnc2-n2cncn2)CC1", "Percent Effect": -9.982}
{"smiles": "CC(=O)N1CC[C@]2(O)CCN(Cc3nc(C)c[nH]3)C[C@@H]2C1", "Percent Effect": -2.174}
{"smiles": "Cc1nn(C)c(C)c1CCC(=O)Nc1nnc(C2CC2)s1", "Percent Effect": 27.73}
{"smiles": "Cc1ccc(-n2ccc3nc(N4CCCC4)ncc3c2=O)cc1C", "Percent Effect": -4.635}
{"smiles": "CCOCC(=O)N1C[C@@H]2COC[C@]2(c2nc(C)no2)C1", "Percent Effect": 107.1}
{"smiles": "COCC(=O)N1CCC2(CC1)CC(COC)N(Cc1ccccn1)C2.O=C(O)C(F)(F)F", "note": "(centres undefined)", "Percent Effect": 100.7}
{"smiles": "COCCN1CCCC(O)(CN2CCN(Cc3ccncc3)CC2)C1=O", "note": "(centres undefined)", "Percent Effect": -1.626}
{"smiles": "Cc1nnc(C(C)N2CCCN(Cc3noc(C4CC4)n3)CC2)o1", "note": "(centres undefined)", "Percent Effect": 5.084}
{"smiles": "COC(=O)c1cccn1C1CCN(C(=O)c2cc(C)ccc2O)CC1", "Percent Effect": -6.759}
{"smiles": "CCc1noc(CS(=O)(=O)Cc2nc(Cc3ccccc3)no2)n1", "Percent Effect": 6.103}
{"smiles": "COc1cccc(C(C(=O)O)N2CCCN(C3CCCC3)CC2)c1OC", "note": "(centres undefined)", "Percent Effect": 17.91}
{"smiles": "O=C(O)C1(n2cccn2)CCN(Cc2nc(-c3ccccc3)no2)CC1", "Percent Effect": -13.7}
{"smiles": "CNc1ncc(CN(C)C(=O)CCc2[nH]nc3c2CCCC3)cn1", "Percent Effect": 98.75}
{"smiles": "Cc1cnn(C2CCCN(C(=O)c3c(C)oc(C)c3C)C2)c1", "note": "(centres undefined)", "Percent Effect": 2.216}
{"smiles": "COc1ncccc1C(=O)N1CC[C@H]2C[C@@H](C)O[C@@H]2C1", "Percent Effect": 13.58}
{"smiles": "c1ccc(C[C@H]2[C@H](N3CCOCC3)CCN2Cc2cccnc2)cc1", "Percent Effect": -10.76}
{"smiles": "CCc1ccc(CN(C)C(=O)C2CC(=O)N(c3cccc(O)c3)C2)nc1", "note": "(centres undefined)", "Percent Effect": -3.145}
{"smiles": "CC(C(=O)NCC1CCCCC1)S(=O)(=O)Cc1csc(-c2cccs2)n1", "note": "(centres undefined)", "Percent Effect": -22.28}
{"smiles": "CCc1ocnc1C(=O)Nc1ccc2ccn(CCN(C)C)c2c1", "Percent Effect": -13.13}
{"smiles": "Cc1cc(C(=O)N2CCc3c(ncn3CCc3ccccc3)C2)on1", "Percent Effect": 8.742}
{"smiles": "CCOC(C)C(=O)Nc1ccc(Sc2nncn2C)c(Cl)c1", "note": "(centres undefined)", "Percent Effect": -6.719}
{"smiles": "CCn1ccnc1CN1CCCC(CO)(Cc2cccc(Cl)c2)C1", "note": "(centres undefined)", "Percent Effect": -3.247}
{"smiles": "O[C@@H]1C[C@H]2CN(CC3CCCCC3)[C@H](Cc3ccccc3)CN2C1", "Percent Effect": 87.27}
{"smiles": "CN(Cc1ccccn1)C(=O)c1cc(CN2CCC(O)CC2)on1", "Percent Effect": -20.11}
{"smiles": "COc1ccc(C(=O)N2CCCCC2c2nc(C)cs2)nn1", "note": "(centres undefined)", "Percent Effect": -5.655}
{"smiles": "CN(CCCc1nccn1C)c1nccc(-c2cc(C(=O)O)ccn2)n1", "Percent Effect": 93.19}
{"smiles": "Cc1nnc(C(C)N(C)Cc2c(C)nn(-c3ccccc3)c2C)o1", "note": "(centres undefined)", "Percent Effect": 2.363}
{"smiles": "Cc1noc(C)c1S(=O)(=O)N1CCC(Oc2cnccn2)CC1", "Percent Effect": 11.35}
{"smiles": "CCOC(=O)C1CCN(C(=O)Cn2ccc3cc(Br)ccc32)CC1", "Percent Effect": 16.73}
{"smiles": "CCOc1ncccc1CNS(=O)(=O)N1CCOCC1", "Percent Effect": -0.8612}
{"smiles": "COc1coc(CN2CCCC(CCc3ccc(F)c(F)c3)C2)cc1=O", "note": "(centres undefined)", "Percent Effect": 29.51}
{"smiles": "Cc1cc(C)c(CNC(=O)N2CCOC(c3ccccc3)C2)c(=O)[nH]1", "note": "(centres undefined)", "Percent Effect": 99.02}
{"smiles": "CC(=O)Nc1nc(C(=O)N2CCCC(n3nc(C)cc3C)C2)cs1", "note": "(centres undefined)", "Percent Effect": -2.313}
{"smiles": "CN1CCCN(C(=O)c2cc(CN(C)CCc3ccccc3)on2)CC1", "Percent Effect": -31.64}
{"smiles": "C=C(C)Cn1nnc(C2(NC(=O)c3ccccc3)CCCC2)n1", "Percent Effect": -0.5972}
{"smiles": "CCC[C@H]1CN(S(=O)(=O)c2ccccc2)C[C@@H]1N", "Percent Effect": -22.4}
{"smiles": "Cc1cnn(CCC(=O)N2CCN(c3ncccc3Cl)CC2)c1", "Percent Effect": 8.116}
{"smiles": "COc1cccc(CN2CCC3(CCN(c4ncc(C)cn4)CC3)C2)c1.O=C(O)C(F)(F)F", "Percent Effect": 4.048}
{"smiles": "CC(C)c1cc(C(=O)N2CCCC2c2nc(-c3ccccc3)no2)[nH]n1", "note": "(centres undefined)", "Percent Effect": -1.356}
{"smiles": "CSCC[C@@H](CO)n1ccnc1-c1ccncc1", "Percent Effect": -26.42}
{"smiles": "CCCn1cc(-c2ccnc(NC3CCc4ccccc43)n2)c(C)n1", "note": "(centres undefined)", "Percent Effect": -0.7424}
{"smiles": "CN(C)C(=O)C1CCC2(CCN(C(=O)Nc3ccc(F)cc3)CC2)O1", "note": "(centres undefined)", "Percent Effect": 104.3}
{"smiles": "CS(=O)(=O)Nc1cccc(CNC(=O)CCNC(=O)c2cccs2)c1", "Percent Effect": 4.351}
{"smiles": "Cc1cccc(COC[C@@H]2CC[C@H]3[C@H](CCN3C(=O)CC3CC3)O2)n1.O=C(O)C(F)(F)F", "Percent Effect": -1.291}
{"smiles": "COCCC(=O)N1CCCC(c2nc(O)cc(-c3ccncc3)n2)C1", "note": "(centres undefined)", "Percent Effect": 119.6}
{"smiles": "Cn1ccnc1-c1nccn1-c1cccc(CN2CCCC2)c1", "Percent Effect": -8.491}
{"smiles": "COc1ncc(C(=O)N2CCC3(CC2)C(=O)Nc2ccccc23)cn1", "Percent Effect": -4.36}
{"smiles": "COCCC(=O)N1CCN(C)c2ncccc2C1", "Percent Effect": -0.6435}
{"smiles": "COc1ccc(Nc2cc(C)nc(C)n2)cc1N1CCCC1=O", "Percent Effect": -4.769}
{"smiles": "CC(SCCS(C)(=O)=O)c1nc(Cc2ccccc2)no1", "note": "(centres undefined)", "Percent Effect": -6.547}
{"smiles": "c1ccc(CN2CCC3(CC2)Nc2ccccc2CO3)cc1", "Percent Effect": 107.9}
{"smiles": "O=c1n(Cc2cccc(F)c2)nc2ncccn12", "Percent Effect": 124.9}
{"smiles": "Cc1c(C)n(Cc2ccccn2)c2nc3c(c(N)c12)CCCC3", "Percent Effect": 5.52}
{"smiles": "CCCn1cc(Cl)c(C(=O)N2C[C@@H](O)[C@H](NC(C)=O)C2)n1", "Percent Effect": 135.9}
{"smiles": "CCc1nc(C2CCCN2Cc2nc(C3CC3)no2)no1", "note": "(centres undefined)", "Percent Effect": -2.971}
{"smiles": "Cc1cnn(CCNCc2csc(-c3cccs3)n2)c1", "Percent Effect": -4.856}
{"smiles": "Cc1ccc(C(=O)N[C@H]2CN(CCO)C[C@@H]2C2CC2)cc1Cl", "Percent Effect": 4.454}
{"smiles": "CCc1nc(N)nc(N2CCCC3(CCN(C)CC3)CC2)c1C", "Percent Effect": 62.58}
{"smiles": "Cc1ccc(C(=O)N2CCC(c3nccn3C(C)C)CC2)c(=O)[nH]1", "Percent Effect": 4.246}
{"smiles": "N#Cc1c(Cl)nsc1N1CCN(CC2CC2)CC1", "Percent Effect": 5.491}
{"smiles": "Cn1cc(C(=O)CC2CCCN2C(=O)c2cccc3ncccc23)cn1", "note": "(centres undefined)", "Percent Effect": 103.8}
{"smiles": "CN1CCN(C2COC3(CCN(CC4CC4)CC3)C2)CC1.O=C(O)C(F)(F)F.O=C(O)C(F)(F)F.O=C(O)C(F)(F)F", "note": "(centres undefined)", "Percent Effect": -10.32}
{"smiles": "COCC1CC2(CCN(CC3CC3)CC2)CN1c1ncccn1.O=C(O)C(F)(F)F.O=C(O)C(F)(F)F", "note": "(centres undefined)", "Percent Effect": 9.926}
{"smiles": "CNC(=O)c1cc2c(nc1N(C)C)CCN(S(=O)(=O)N(C)C)CC2.O=C(O)C(F)(F)F", "Percent Effect": -4.998}
{"smiles": "CNc1cccc(CC2COCCN(C(=O)c3cccnc3)C2)n1", "note": "(centres undefined)", "Percent Effect": 118.9}
{"smiles": "COc1ccccc1C1Cn2c(C)cnc2CN1Cc1ccc(C)nc1", "note": "(centres undefined)", "Percent Effect": 131}
{"smiles": "Cc1nc2cc(C(=O)N3CCCC(n4ccnc4)C3)ccc2n1C", "note": "(centres undefined)", "Percent Effect": 116.9}
{"smiles": "CCn1nc(C)c2nnn(CC(=O)Nc3cccc(Cl)c3)c(=O)c21", "Percent Effect": -0.8024}
{"smiles": "CCOC(=O)c1coc(N2CCC(C(O)CC(C)C)CC2)n1", "note": "(centres undefined)", "Percent Effect": -3.785}
{"smiles": "Cc1ccc(CNC(=O)N2CCN(Cc3ccsc3)CC2)n1C", "Percent Effect": 2.843}
{"smiles": "Fc1ccc(CN2CCc3ncnc(C4CC4)c3CC2)cc1.O=C(O)C(F)(F)F", "Percent Effect": 98.26}
{"smiles": "COc1ccnc(N2CCN(C(=O)c3csc(C)n3)CC2)n1", "Percent Effect": -2.798}
{"smiles": "CO[C@@H]1CN(c2ccccc2)S(=O)(=O)[C@@]12CCN(Cc1ccccc1)C2", "Percent Effect": 116.8}
{"smiles": "COc1ccccc1NCc1cscn1.Cl", "Percent Effect": -2.575}
{"smiles": "Cn1cc(CCCNC(=O)NC2CCN(CC(F)(F)F)C2=O)cn1", "note": "(centres undefined)", "Percent Effect": -5.145}
{"smiles": "CC(=O)c1ccc(Cl)c(Cl)c1OCC(=O)NC(N)=O", "Percent Effect": 29.22}
{"smiles": "COc1ccc(CC2(C(=O)O)CCN(c3nc(C)ncc3C)CC2)cc1", "Percent Effect": -10.05}
{"smiles": "Cc1ccc(C(=O)NCC2(O)CCOCC2)cc1Br", "Percent Effect": -13.19}
{"smiles": "O=C(COC1CCCCC1)N1CCCC(n2ccnc2)C1", "note": "(centres undefined)", "Percent Effect": 76.06}
{"smiles": "CCOCc1nnc2n1CCN(Cc1c(C)noc1C)CC2.O=C(O)C(F)(F)F", "Percent Effect": -27.85}
{"smiles": "CCc1ccc(S(=O)(=O)N2CCCC3(CCCN3S(C)(=O)=O)C2)cc1", "note": "(centres undefined)", "Percent Effect": 114.6}
{"smiles": "CN(C)Cc1ccccc1NC(=O)c1ccc(C#N)cc1", "Percent Effect": 4.666}
{"smiles": "CCOc1cccc(C(C)NCc2c(C)nn(C)c2N(C)C)c1", "note": "(centres undefined)", "Percent Effect": 98.21}
{"smiles": "O=C(O)C(F)(F)F.O=S(=O)(C1CC1)N1C[C@@H]2CN(Cc3ccoc3)CCO[C@@H]2C1", "Percent Effect": 10.49}
{"smiles": "O=S(=O)(Cc1cccc2cccnc12)NC(CO)c1ccco1", "note": "(centres undefined)", "Percent Effect": -8.128}
{"smiles": "COc1ccc([C@@H]2CN(Cc3cccnc3N)C[C@H]2NC(C)=O)cc1", "Percent Effect": 100.4}
{"smiles": "Cc1nc(CN2CCc3ncnc(-c4ccncc4)c3CC2)cs1.O=C(O)C(F)(F)F.O=C(O)C(F)(F)F", "Percent Effect": -2.21}
{"smiles": "O=C(NC1CC1)C1CCN(c2nc3nc[nH]c(=O)c3s2)CC1", "Percent Effect": 99.33}
